Among the test systems are DU-145 prostate; K-562 leukemia; MALME-3M melanoma; MDA-MB-231 breast; RXF 393 renal; SF-268 CNS; SF-295 CNS; SF-539 CNS; UACC-257 melanoma; M14 melanoma; HCT-15 colon; HT29 colon; SNB-19 CNS; U251 CNS; PC-3 prostate; SK-MEL-5 melanoma; UACC-62 melanoma; LOX IMVI melanoma; SK-MEL-28 melanoma.
Common to all, as to assay: NCI-60 one-dose screen, 48 h (100 = growth as untreated, 0 = no growth, -100 = all killed)
Common to all, as to conditions: 10 µM unless noted

The structures appear in SMILES notation. This is part of a sample that, as a whole, favours compounds with a hit. Of some 83,000 tested, about 20% had one in any assay.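 Values shown are percent growth following 48 h exposure of cells in 96-well plates to a single concentration of compound; below 10 was considered active.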 A number with no mark means an inactive call. Active and inactive are the calls of the source.

For `COc1ccccc1/C=C(/C(=O)c1ccccc1)c1ccccc1`, the growth with DU-145 prostate was 110%; with K-562 leukemia, 86.6%; in the experiment with MALME-3M melanoma it was 135%; in the experiment on MDA-MB-231 breast, 98.6%; with RXF 393 renal, 105%; in the experiment with SF-268 CNS it was 97.8%. The growth was 104% with SF-295 CNS; 106% in the experiment with SF-539 CNS; 93.4% in the experiment with UACC-257 melanoma; 101% with M14 melanoma; 93.4% in the experiment with HCT-15 colon; 110% in the experiment with HT29 colon. Further, the growth is 90.8% in the experiment with SNB-19 CNS; 96.4% in the experiment with U251 CNS; 92.2% in the experiment with PC-3 prostate; 99.1% in the experiment with SK-MEL-5 melanoma; 82.4% in the experiment on UACC-62 melanoma; 87.8% in the experiment on LOX IMVI melanoma. For the same molecule, the growth in the experiment on SK-MEL-28 melanoma was 108%.

As for `O=C1CCc2c(sc3[nH]c(=S)n(Cc4ccccc4)c(=O)c23)C1`, the growth is 64.1% in the experiment with DU-145 prostate; 11.5% in the experiment on K-562 leukemia; 69% in the experiment with MALME-3M melanoma; 16.5% with MDA-MB-231 breast; 20.8% with RXF 393 renal; 19.4% in the experiment with SF-268 CNS. The growth is -13.9% (active) in the experiment with SF-295 CNS; -12.6% (active) in the experiment on SF-539 CNS; 29.1% in the experiment on UACC-257 melanoma; 18.9% in the experiment with M14 melanoma; 7.5% (active) in the experiment with HCT-15 colon; 79.6% in the experiment on HT29 colon. Further, the growth in the experiment on SNB-19 CNS was 11.8%; with U251 CNS, 8.09% (active); with PC-3 prostate, 13.9%; in the experiment with SK-MEL-5 melanoma, -75.6% (active); with UACC-62 melanoma, 8.72% (active); in the experiment on LOX IMVI melanoma it was 11.7%. Further, the growth in the experiment with SK-MEL-28 melanoma was 25%.

As to `COc1cc2c(c(OC)c1OC)-c1ccc(N=NC(N)=S)c(=O)cc1[C@@H](NC(C)=O)CC2`, the growth with DU-145 prostate was -40.1% (active); in the experiment with K-562 leukemia it was 9.08% (active); with MALME-3M melanoma, 61.2%; with MDA-MB-231 breast it was 9.7% (active); in the experiment on RXF 393 renal, -13.5% (active); in the experiment with SF-268 CNS, 9.15% (active). Also, the growth in the experiment with SF-295 CNS is 6.76% (active); in the experiment on SF-539 CNS it was 1.01% (active); in the experiment on UACC-257 melanoma, 49.5%; in the experiment with M14 melanoma, -39.1% (active); in the experiment on HCT-15 colon it was 76.4%; with HT29 colon it was -2.5% (active). Further, the growth in the experiment with SNB-19 CNS is 27.9%; in the experiment on U251 CNS, 9.3% (active); in the experiment on PC-3 prostate it was 57.3%; in the experiment on SK-MEL-5 melanoma, -33.2% (active); in the experiment on UACC-62 melanoma, 17.2%; in the experiment on LOX IMVI melanoma, 13.5%. The growth with SK-MEL-28 melanoma is 53.6%.

On to `CCC(=O)Oc1ccc(/C(=C(\C)c2ccccc2)c2ccc(OCCN(CC)CC)cc2)cc1`, for which the growth with DU-145 prostate is 102%; with K-562 leukemia, 23%; in the experiment on MALME-3M melanoma, 80.3%; in the experiment on MDA-MB-231 breast, 89.7%; in the experiment on RXF 393 renal, 93.4%; in the experiment on SF-268 CNS it was 85.5%. Moreover, the growth is 95.2% in the experiment with SF-295 CNS; 76.9% in the experiment on SF-539 CNS; 87.4% in the experiment with UACC-257 melanoma; 69% with M14 melanoma; 54.3% with HCT-15 colon; 7.83% (active) with HT29 colon. For the same molecule, the growth is 87.8% with SNB-19 CNS; 71.6% in the experiment with U251 CNS; 66.7% in the experiment on PC-3 prostate; 74.8% in the experiment with SK-MEL-5 melanoma; 93.4% in the experiment on UACC-62 melanoma; 87.8% with LOX IMVI melanoma. The growth in the experiment with SK-MEL-28 melanoma is 80.3%.

Take `CC1=C(C)C(=O)OC([C@](C)(O)[C@]2(O)CC[C@@]3(O)[C@@H]4C[C@H]5O[C@]56CC=CC(=O)[C@]6(C)[C@H]4CC[C@]23COC(=O)c2ccc(C)o2)C1` (some centres not stated): the growth is -92.1% (active) in the experiment on DU-145 prostate; 1.46% (active) in the experiment with K-562 leukemia; -85% (active) in the experiment with MALME-3M melanoma; -54.8% (active) with MDA-MB-231 breast; -88.8% (active) in the experiment with RXF 393 renal; -55.8% (active) with SF-268 CNS. The growth in the experiment on SF-295 CNS is -24.5% (active); with SF-539 CNS, -91.2% (active); with UACC-257 melanoma it was -58.7% (active); in the experiment with M14 melanoma it was -0.794% (active); in the experiment with HCT-15 colon it was -86.2% (active); in the experiment on HT29 colon it was -73.6% (active). Moreover, the growth in the experiment on SNB-19 CNS was -85% (active); in the experiment with U251 CNS, -85.2% (active); in the experiment with PC-3 prostate, -35% (active); in the experiment on SK-MEL-5 melanoma, -80.6% (active); in the experiment on UACC-62 melanoma, -83.3% (active); in the experiment on LOX IMVI melanoma it was -95% (active). For the same molecule, the growth with SK-MEL-28 melanoma was -86.1% (active).

On to `C=C1C(=O)O[C@H]2[C@H]1CC/C(Cn1cc(Cn3ccc4ccccc43)nn1)=C\CC[C@@]1(C)O[C@@H]21`, for which the growth with DU-145 prostate was 18.1%; in the experiment on K-562 leukemia it was -16.5% (active); with MALME-3M melanoma, -54.5% (active); in the experiment with MDA-MB-231 breast it was -24.8% (active); with RXF 393 renal, -22.9% (active); with SF-268 CNS it was 39.9%. Moreover, the growth with SF-295 CNS is 76.2%; with SF-539 CNS it was -62.8% (active); in the experiment with UACC-257 melanoma, 41.3%; in the experiment on M14 melanoma, 14.4%; in the experiment with HCT-15 colon it was -34.5% (active); in the experiment with HT29 colon, -13.8% (active). For the same molecule, the growth is 71.1% with SNB-19 CNS; 48.7% with U251 CNS; 40.8% in the experiment with PC-3 prostate; 30.1% in the experiment on SK-MEL-5 melanoma; 33.4% in the experiment with UACC-62 melanoma; -82.8% (active) with LOX IMVI melanoma. The growth with SK-MEL-28 melanoma was 14%.

Turning to `C=C1C(=O)O[C@H]2[C@H]1CC/C(Cn1cc(Cn3ccc4cc(Cl)ccc43)nn1)=C\CC[C@@]1(C)O[C@@H]21`, the growth was 4.94% (active) in the experiment on DU-145 prostate; -29.2% (active) with K-562 leukemia; -67.1% (active) in the experiment with MALME-3M melanoma; -51.8% (active) with MDA-MB-231 breast; -72.2% (active) with RXF 393 renal; 18.4% with SF-268 CNS. For the same molecule, the growth in the experiment with SF-295 CNS was 73.5%; in the experiment on SF-539 CNS it was -88.6% (active); in the experiment on UACC-257 melanoma it was 28.8%; in the experiment on M14 melanoma, -4.18% (active); in the experiment with HCT-15 colon it was -47.1% (active); with HT29 colon, -43.3% (active). The growth was 53.5% in the experiment on SNB-19 CNS; 28.9% with U251 CNS; 6.92% (active) in the experiment on PC-3 prostate; 46.9% with SK-MEL-5 melanoma; 5.99% (active) in the experiment on UACC-62 melanoma; -89.5% (active) in the experiment with LOX IMVI melanoma. Also, in the experiment on SK-MEL-28 melanoma, the growth was -13.3% (active).

Take `COc1cc(/C=C2\CN(C(=O)CCN3CCC(=NO)CC3)C/C(=C\c3cc(OC)c(OC)c(OC)c3)C2=O)cc(OC)c1OC`: the growth was -94% (active) in the experiment on DU-145 prostate; 6.55% (active) with K-562 leukemia; -50.4% (active) in the experiment with MALME-3M melanoma; -73.5% (active) with MDA-MB-231 breast; -85.1% (active) in the experiment with RXF 393 renal; -73% (active) with SF-268 CNS. Moreover, the growth is -75.4% (active) with SF-295 CNS; -60.5% (active) in the experiment with SF-539 CNS; -16.9% (active) with UACC-257 melanoma; -46.6% (active) in the experiment with M14 melanoma; -54.7% (active) with HCT-15 colon; -70% (active) in the experiment with HT29 colon. For the same molecule, the growth with SNB-19 CNS was -90.1% (active); in the experiment on U251 CNS it was -68.6% (active); in the experiment with PC-3 prostate, -54.3% (active); in the experiment on SK-MEL-5 melanoma it was -61.2% (active); with UACC-62 melanoma, -70.7% (active); with LOX IMVI melanoma, -85.2% (active). Also, the growth in the experiment with SK-MEL-28 melanoma is -76.7% (active).

The record behind these values is PubChem BioAssay (NCI).
